# Results: PubChem BioAssay (Tox21)
# Inconclusive results are not listed. Entries that show only a call come without a potency. Calls of active or inactive are those of the source. The call rests on the fitted dose curve; in most records, active means well fitted inhibition curve with a large enough effect in the repeat runs; inconclusive means weak or mixed curves; inactive means no such curve, though single readings can be large or run the other way.
# Target: Cytochrome P450 1A2 (Homo sapiens) (UniProt P05177)
# Sequence (P05177 whole entry, looked up): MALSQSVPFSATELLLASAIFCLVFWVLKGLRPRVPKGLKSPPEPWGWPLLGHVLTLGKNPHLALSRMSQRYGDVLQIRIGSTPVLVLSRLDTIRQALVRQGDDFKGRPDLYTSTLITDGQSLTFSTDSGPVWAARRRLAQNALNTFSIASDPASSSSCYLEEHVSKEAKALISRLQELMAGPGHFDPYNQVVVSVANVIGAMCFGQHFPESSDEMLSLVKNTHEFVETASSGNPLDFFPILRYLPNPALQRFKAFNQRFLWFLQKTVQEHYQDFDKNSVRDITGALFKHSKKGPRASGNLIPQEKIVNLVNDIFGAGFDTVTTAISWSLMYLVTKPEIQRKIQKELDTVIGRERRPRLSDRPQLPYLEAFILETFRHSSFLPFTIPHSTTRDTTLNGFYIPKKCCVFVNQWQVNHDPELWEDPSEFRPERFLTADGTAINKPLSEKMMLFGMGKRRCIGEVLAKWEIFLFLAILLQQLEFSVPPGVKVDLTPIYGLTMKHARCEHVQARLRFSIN
# Assay: Cytochrome P450 Family 1 Subfamily A Member 2 (CYP1A2) small molecule antagonists: luciferase reporter qHTS assay (AID 1671199); further: nearly all actives have a fitted effect of over 50% in size
# Conditions: P450-Glo CYP1A2 enzyme, luciferin luminescence, 1 h; series mostly up to 115 µM
# Summary of the method: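 Luminescence from luciferin formed by CYP1A2 from a proluciferin substrate, read 20 min after detection reagent. Compound was pre-incubated 10 min with enzyme-substrate, and reaction started with NADPH regeneration solution for 1 h at room temperature; furafylline control.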
# Potency means the concentration at half of the fitted maximal effect.
row,Structure (SMILES),Potency
1,C=Cc1ccc(O)c(OC)c1,35.6 µM (active)
2,COCCC(=O)OC,inactive
3,CC(C)(C)c1cc(CCC(=O)OCCSCCOC(=O)CCc2cc(C(C)(C)C)c(O)c(C(C)(C)C)c2)cc(C(C)(C)C)c1O,inactive
4,O[Si](c1ccccc1)(c1ccccc1)c1ccccc1,inactive
5,c1ccc2c(c1)-c1ccc3ccc4cccc5cc-2c1c3c45,0.219 µM (active)
6,CCCCCCCCCCCCCCCCCCNC(=O)OC1CCN(C(=O)OC[C@H](COC(=O)N(Cc2cccc[n+]2CC)C(=O)c2ccccc2OC)OC)CC1,inactive
7,CCNc1nc(NC(C)(C)C)nc(OC)n1,20 µM (active)
8,CC1(C)[C@H](C(=O)OCc2cccc(Oc3ccccc3)c2)[C@@H]1C=C(Cl)Cl,inactive
9,CCOc1nc(F)cc2nc(S(=O)(=O)Nc3c(Cl)cccc3C(=O)OC)nn12,inactive
10,C=C(C)CCO,inactive
11,CCCCCCCCCC[N+](C)(CCCCCCCCCC)CCC[Si](OC)(OC)OC,20 µM (active)
12,O=[N+]([O-])c1ccc(O)c2ncccc12,inactive
13,Oc1cccc2c(O)cccc12,22.4 µM (active)
14,c1ccc2cc3c4ccccc4c4ccccc4c3cc2c1,0.225 µM (active)
15,O=C(Cl)c1ccc(Cl)cc1Cl,63.3 µM (active)
16,NCc1cccc(C2CCN(C(=O)c3ccc(C#Cc4ccccc4F)o3)CC2)c1,71 µM (active)
17,N#Cc1ccc(C/C(=N/NC(=O)Nc2ccc(OC(F)(F)F)cc2)c2cccc(C(F)(F)F)c2)cc1,25.2 µM (active)
18,O=C1CCCCCCCCCCCCCC1,inactive
